Assay outcomes as filed in PubChem BioAssay.
This is one part of a sample in which hits are shown more often than they occur.
NTMT1 inh: inhibitors of human N-terminal methyltransferase NTMT1 | Q9BV86 | NTMT1 MTase-Glo SAH luminescence, purified enzyme | Potency, µM (titrated, usually from 114 µM), without a hit: at the highest dose activity change, negative = inhibition, actives largely listed as inhibitors | hit rate 2.5% among 59,000 | AID 1645870;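 further: potency means the concentration at half of the fitted maximal effect; plate controls were DMSO vehicle for no effect and no enzyme for full effect; nearly all actives have a fitted effect of over 65% in size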
Target sequence (Q9BV86 whole entry, looked up): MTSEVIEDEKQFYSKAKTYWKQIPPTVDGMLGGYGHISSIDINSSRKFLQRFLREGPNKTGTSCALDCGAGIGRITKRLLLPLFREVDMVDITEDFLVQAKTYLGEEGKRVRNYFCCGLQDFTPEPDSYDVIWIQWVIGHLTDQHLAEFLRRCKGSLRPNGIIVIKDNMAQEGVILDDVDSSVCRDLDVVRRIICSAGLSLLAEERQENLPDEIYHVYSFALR
p53null 32C tox: kills p53 null cells at the permissive temperature | H1299-neo p53 null cells, ATP luminescence, 24 h, 32C | Potency, µM (titrated, usually from 46.1 µM), for the others: at the highest dose activity change, negative = cytotoxicity, hits mostly cytotoxic | hit rate 0.62% among 55,000 | AID 903;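 further: potency means the concentration at half of the fitted maximal effect; 0% = DMSO only and -100% = full killing by 100 µM tamoxifen; nearly all actives have a fitted effect of over 55% in size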
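ATP-content luminescence in p53-null H1299-neo cells after 24 h compound exposure (up to 46 uM) at 32C permissive temperature; 0% and 100% killing set by DMSO and 100 uM tamoxifen; Hill-equation AC50.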
SKOV3 invasion: blocks SKOV3ip1 adhesion and invasion in omental model | Potency, µM (titrated, usually from 45.8 µM), for inactives: at the top dose activity change, negative = inhibition, usual class: inhibitors | SKOV3ip1-GFP adhesion/invasion on 3D omental model, fluorescence | hit rate 0.1% among 46,000;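 further: potency means the concentration at half of the fitted maximal effect; plate controls were DMSO wells for no effect and tomatine positive control wells for full effect; nearly all actives have a fitted effect of over 65% in size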
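A 3D layer of primary human omental fibroblasts, mesothelial cells, fibronectin and collagen I, grown 48 hr, received SKOV3ip1-GFP cells in serum-free medium plus compounds at 0.36-46 umol/L. After 2 hr RT and 16 hr 37 C, fixed adherent GFP cells were counted; normalized to DMSO and tomatine.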
p53null 39C tox: p53 null cell cytotoxicity, nonpermissive temperature. H1299 p53-null (neo) cells, 39C, ATPlite viability, 24 h. Potency, µM (top dose mostly 46.1 µM), without a hit: top-dose activity, negative = cell killing, hits mostly cytotoxic. hit rate 0.97% among 55,000;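 further: potency means the concentration at half of the fitted maximal effect; 0% = DMSO only and -100% = full killing by 100 µM tamoxifen; nearly all actives have a fitted effect of over 50% in size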
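Following overnight plating at 37C (600 cells/well), H1299-neo or H1299-p53A138V cells are dosed up to 46 uM. Incubation lasts 24 hr at 39C before ATP detection.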
Sfp qHTS opt: inhibitors of Bacillus subtilis Sfp PPTase, optimization followup. shares compounds with NTMT1 inh. purified Sfp PPTase enzyme activity, qHTS. Potency, µM (titrated, usually from 114 µM), without a hit: at the highest dose activity change, negative = inhibition, usual class: inhibitors. hit rate 78% among 230
Bsub HM489 growth: Sfp PPTase inhibitors: growth inhibition of B. subtilis HM489; shares compounds with NTMT1 inh; B. subtilis HM489 (acpS-) growth, BacTiter-Glo, 5 h; Potency, µM (highest dose often 114 µM), inactives show at the highest dose activity change, negative = inhibition, most hits filed as inhibitors; hit rate 50% among 220; AID 540353
Sfp PPTase gel: Sfp PPTase inhibition, gel-based detection. AID 540355. Potency, µM (doses to about 250 µM), inactives show top-dose activity change, negative = inhibition, actives largely listed as inhibitors. hit rate 54% among 220. shares compounds with NTMT1 inh. purified Sfp PPTase, gel-based product detection
Sfp gel: Sfp phosphopantetheinyl transferase inhibition, gel detection; shares compounds with NTMT1 inh; purified Sfp PPTase, gel-based product detection; Potency, µM (doses to about 250 µM), inactives show at the top dose activity change, negative = inhibition, usual class: inhibitors; hit rate 90% among 45; AID 602362
Sfp inh SAR2: inhibitors of Bacillus subtilis Sfp PPTase, SAR round 2 | hit rate 87% among 230 | shares compounds with NTMT1 inh | purified Sfp enzyme, PPTase activity, qHTS | Potency, µM (highest dose often 57.1 µM), inactives show at the top dose activity change, negative = inhibition, most hits filed as inhibitors
hGST ctr: hGST A1-1 enzyme inhibition, Sfp SAR counter-screen; hGST A1-1 enzyme activity counter-screen, qHTS; AID 602391; shares compounds with NTMT1 inh; 55 tested, under 10 active; Potency, µM (titrated, usually from 114 µM), for the others: at the highest dose activity change, negative = inhibition, hits mostly inhibitors
USP2a K63: confirmation of human USP2a inhibitors with K63 diubiquitin substrate; AID 652172; USP2 cleavage of DiUb K63-3IQF, fluorescence kinetic; shares compounds with NTMT1 inh; hit rate 80% among 30; Potency, µM (series often up to 57.5 µM), for the others: top-dose activity change, negative = inhibition, most hits filed as inhibitors
Casp6 inh: caspase-6 inhibition, USP2a inhibitor counterscreen; shares compounds with NTMT1 inh; Caspase 6 enzyme, Caspase-Glo 6 luminescence; activity change, negative = inhibition, % at 46.1 µM; 30 tested, under 10 active; AID 652277
HSD17B4 inh: counter-screen for HPGD inhibitors: human HSD17B4 inhibition. shares compounds with NTMT1 inh. purified HSD17B4, estradiol/NAD+, NADH fluorescence. Potency, µM (highest dose often 57.1 µM), for the others: at the top dose activity change, negative = inhibition, usual class: inhibitors. hit rate 10% among 230. AID 743187
ALDH1A1 inh: inhibits human ALDH1A1, off-target for HPGD inhibitors. shares compounds with NTMT1 inh. recombinant ALDH1A1, NADH fluorescence, propionaldehyde/NAD+. Potency, µM (top dose mostly 57.1 µM), for inactives: at the top dose activity change, negative = inhibition, hits mostly inhibitors. hit rate 93% among 230. AID 743195
NNMT inh: human NNMT inhibition, NTMT1 counter-screen; NNMT MTase-Glo luminescence, SAH detection; shares compounds with NTMT1 inh; hit rate 10% among 120; Potency, µM (top dose mostly 57.1 µM), for the others: at the top dose activity, negative = inhibition, most hits filed as inhibitors
Target sequence (P40261 whole entry, looked up): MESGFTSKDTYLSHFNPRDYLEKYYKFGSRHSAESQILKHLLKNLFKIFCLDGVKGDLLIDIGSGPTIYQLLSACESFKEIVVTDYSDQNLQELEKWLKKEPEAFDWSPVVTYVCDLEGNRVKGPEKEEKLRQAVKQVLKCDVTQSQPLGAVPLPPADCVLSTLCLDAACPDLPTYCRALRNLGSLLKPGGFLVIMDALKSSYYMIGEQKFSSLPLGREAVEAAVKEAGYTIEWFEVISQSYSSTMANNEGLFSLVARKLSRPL
Starred values were filed as active, the others as inactive; i = inactive; ? = inconclusive; / = no result shown; [ ] = another dose, or the depositor's remark. The call rests on the fitted dose curve; in most records, active means well fitted curve in the direction sought with a large enough effect; inconclusive means small, poorly fitted or top-dose-only effect, or another doubt; inactive means no such curve, though single readings can be large; an effect the other way counts as inactive or inconclusive.

SMILES | NTMT1 inh | p53null 32C tox | SKOV3 invasion | p53null 39C tox | Sfp inh SAR2 | HSD17B4 inh | ALDH1A1 inh | others
Cc1cc(C)c2c(N)c(C(=O)NCc3ccc(Cl)cc3)sc2n1 | -10.4%[57.5 µM] | / | / | / | / | / | / | NNMT inh=-7.6%
Cc1ccnc(NC(=S)Nc2cccc(C(F)(F)F)c2)c1 | 0.1% | / | / | / | 22.9µM* | -2.6% | 21.5µM* | Sfp qHTS opt=10.2µM*;Bsub HM489 growth=11.8µM*;Sfp PPTase gel=2.1%;Sfp gel=?;hGST ctr=0.21µM*
O=c1nc(-c2ccccn2)sc2ccccc12 | 20µM* | / | / | / | / | / | / | NNMT inh=?
Cc1ccc(-c2cc(C(=O)Nc3ccc(S(N)(=O)=O)cc3)c3cccc(C)c3n2)cc1C | / | / | / | / | / | / | / | USP2a K63=10.9µM*;Casp6 inh=?
O=C(NCCCc1ccccc1)C1CC(=O)N(c2ccc3c(c2)OCCO3)C1 (stereo not drawn) | / | 6.5% | / | 12.7% | / | / | /
CCn1c(=O)c(-c2ccn[nH]2)cc2c(C)nc(N)nc21 | -4.8%[57.5 µM] | / | / | / | / | / | / | NNMT inh=-14.4%
c1ccc(-c2ncc(CN3CCN(c4ncccn4)CC3)[nH]2)cc1 | 6.3%[57.5 µM] | / | / | / | / | / | /
Cc1cc(N2CCC(C)CC2)nc2ccc(NC(=O)/C=C/c3cccc(Cl)c3)cc12 | -1.0% | -5.3% | i | 6.3% | / | / | /
O=C(NCCc1nc2ccccc2n1CCOc1ccc(C(F)(F)F)cc1)C1CCCCC1 | 3.5%[57.5 µM] | / | / | / | / | / | /
CSC(Cc1ccc(Cl)cc1)C(=O)Nc1ccc(Cl)cc1C(=O)O (stereo not drawn) | 16.9% | / | / | / | 31.0% | ? | 24.1µM* | hGST ctr=?
Cc1ccc(-c2cc(C(=O)Nc3ccc(-n4cccn4)cc3)c3ccccc3n2)cc1C | -12.2% | / | / | / | / | / | / | USP2a K63=8.63µM*;Casp6 inh=-7.3
O=S(=O)(Nc1nccs1)c1ccc(NCc2cc(F)ccc2O)cc1 | 0.0% | / | / | / | / | / | /
CCCCCOC(=O)Nc1nc(=O)n(C2O[C@H](C)[C@@H](O)[C@H]2O)cc1F (stereo partly drawn) | -0.6%[57.5 µM] | / | / | / | / | / | /
Cc1ccc(NS(=O)(=O)c2cc3c(cc2NCC(C)(C)O)NC(=O)CC3)cc1C | -8.1% | / | / | / | / | / | /
Cc1ccnc(NC(=O)N2CCN(c3cccc(C(F)(F)F)c3)CC2)c1 | 1.7% | / | / | / | -23.6% | -14.5% | 10.8µM* | Sfp qHTS opt=-0.2%;Bsub HM489 growth=?;Sfp PPTase gel=-5.1%
COc1ccc(C(=O)Nc2c(C(=O)c3ccccc3)oc3ccccc23)cc1 | 16.5% | -6.9% | 44.1% | ? | / | / | /
N#Cc1cccc(-c2c[nH]c3ncnc(N4CCOCC4)c23)c1 | 15.8µM* | / | / | / | / | / | / | NNMT inh=?
Cc1ccnc(CC(=S)N2CCN(c3cccc(C(F)(F)F)c3)CC2)c1 | -0.2% | / | / | / | ? | ? | 9.61µM* | Sfp qHTS opt=23.5µM*;Bsub HM489 growth=?;Sfp PPTase gel=10µM*
CCOc1ccccc1CNC(=O)c1oc2ccc3c(c2c1C)C(=O)CC(C)(C)O3 | 14.7% | ? | -3.1% | 6.5% | / | / | /
Cc1cc(C)nc(NC(=S)N2CCN(c3nccc(C(F)(F)F)n3)CC2)c1 | ? | / | / | / | 1.15µM* | ? | 17.1µM* | Sfp qHTS opt=2.1µM*;Bsub HM489 growth=?;Sfp PPTase gel=3.16µM*
CC(Cc1ccccc1)C(=O)Nc1ccc(Cl)cc1C(=O)O (stereo not drawn) | 18.0% | / | / | / | -20.2% | 24.1µM* | 24.1µM* | hGST ctr=?
Fc1ccc(-c2csc3ncnc(NCc4ccc5c(c4)OCO5)c23)cc1 | -15.4% | / | / | / | / | / | /
Clc1ccccc1CSc1nc2ncc(Br)cc2[nH]1 | -6.6%[57.5 µM] | / | / | / | / | / | /
Cc1ccnc(NC(=S)N[C@@H]2CCN(c3cccc(C(F)(F)F)c3)C2)c1 | 16.0% | / | / | / | ? | 8.6% | 24.1µM* | Sfp qHTS opt=?;Bsub HM489 growth=?;Sfp PPTase gel=18.7%;Sfp gel=0.1%;hGST ctr=?
CCCCn1cnc2cc(C(=O)N3CCCCC3)ccc21 | 14.7% | / | / | / | / | / | /
